The values below come from a collection of fitness landscapes (doi:10.1016/j.celrep.2020.107928).

The full ranking holds about 81,000 sequences; the median of “one-hybrid fitness for binding NBS DNA” is about -0.1, and the highest 2% start at about 0.36. The full list was thinned out, with the highest values kept by preference.

B1: Caulobacter ParB omega fusion; a variant is named by its letters at X, in order, B8GW30 (parent)
chain: MESVVVGEPGMSEGRRGLGRGLSALLGEVDAAPAQAPGEQLGGSREAPIEILQRNPDQPRRTFREEDLEDLSNSIREKGVLQPILVRPSPDTAGEYQIVAGERAWRAAQRAGLKTVPIMVRELDDLAVLEIGIIENVQRADLNVLEEALSYKVLMEKFERTQENIAQTIGKSXSHVANXMRLLXLPDEVQSYLVSGELTAXHARAIAAAADPVALAKQIIEGGLSVRETEALARKAPNLSAGKSKGGRPPRVKDTDTQALESDLSSVLGLDVSIDHRGSTGTLTITYATLEQLDDLCNRLTRGI

The variants in this experiment derive from B1. The experiment can be described thus: one-hybrid fitness for binding NBS DNA (the Noc-binding site; scaled: cognate 1, non-cognate 0); higher = stronger binding. To be noted: with NBS DNA site. The method, boiled down:
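Selection: bacterial one-hybrid in E. coli USO, HIS3 reporter with the site 19 bp from the promoter, 48 hours at 37°C on M9-minus-histidine plus 0.1 mM IPTG and 5 mM 3-AT. Libraries were Caulobacter ParB with four randomised specificity codons, sequenced on Illumina before and after selection. Fitness is the rescaled log change in variant-to-wild-type read ratio, anchored to the cognate and non-cognate sites.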
Turning to SIAA, the “one-hybrid fitness for binding NBS DNA” value was not above 0.2. Consider YQPS, for which the “one-hybrid fitness for binding NBS DNA” value was not above 0.2.

On to KTAW, for which the “one-hybrid fitness for binding NBS DNA” value was not above 0.2. For CMYT, the “one-hybrid fitness for binding NBS DNA” value is not above 0.2.

As for DGST, the “one-hybrid fitness for binding NBS DNA” value was not above 0.2. With AMAP, the “one-hybrid fitness for binding NBS DNA” value is not above 0.2. For QKDS the value was 0.332. In the case of QKQP, the “one-hybrid fitness for binding NBS DNA” value was not above 0.2. The same measure for QKNP: not above 0.2; for QKRG: 0.335; for QKNS: 0.539. On to QKRN, for which the “one-hybrid fitness for binding NBS DNA” value was determined as 0.37. The same measure for QKYN: not above 0.2; for QKIS: 0.278; for QKYS: 0.43. The same measure for QKQS: 0.458; for QKQD: not above 0.2. For QKPS the value was not above 0.2. With DCTY, the “one-hybrid fitness for binding NBS DNA” value is not above 0.2. The same measure for IHHC: not above 0.2. As for WGKE, the “one-hybrid fitness for binding NBS DNA” value was not above 0.2.

As to WAWT, the “one-hybrid fitness for binding NBS DNA” value was not above 0.2.

With MWRS, the “one-hybrid fitness for binding NBS DNA” value is not above 0.2. Consider MATS, for which the “one-hybrid fitness for binding NBS DNA” value was not above 0.2. Turning to CSVV, the “one-hybrid fitness for binding NBS DNA” value is not above 0.2.

For GFNG, the “one-hybrid fitness for binding NBS DNA” value was not above 0.2. The same measure for GKLS: not above 0.2; for GKLD: not above 0.2; for QKAP: not above 0.2.

QKHH: the “one-hybrid fitness for binding NBS DNA” value stood at 0.205. The same measure for QKAN: not above 0.2; for QKCN: not above 0.2.

Turning to QKCH, the “one-hybrid fitness for binding NBS DNA” value was not above 0.2.

As for QKCS, the “one-hybrid fitness for binding NBS DNA” value came out at 0.419.

For the variant QKAS, the “one-hybrid fitness for binding NBS DNA” value was 0.498. Turning to QKHS, the “one-hybrid fitness for binding NBS DNA” value was 0.494. For GKLH the value was 0.366; for QKHD, not above 0.2. For SLNQ the value was not above 0.2. For VERV the value was not above 0.2; for NEQT, not above 0.2; for RMDV, not above 0.2. For RYAC, the “one-hybrid fitness for binding NBS DNA” value is not above 0.2. For YPLD the value was not above 0.2; for IQMR, not above 0.2; for QKSP, not above 0.2. With QKLD, the “one-hybrid fitness for binding NBS DNA” value was not above 0.2.

As for QKRH, the “one-hybrid fitness for binding NBS DNA” value worked out at 0.579. QKRF: the “one-hybrid fitness for binding NBS DNA” value was determined as 0.258. As for QKLS, the “one-hybrid fitness for binding NBS DNA” value is 0.392. For GWLI the value was 0.404; for QKRD, 0.268; for QKSS, 0.449.

For QKLH, the “one-hybrid fitness for binding NBS DNA” value worked out at 0.246.

Take GWLP: the “one-hybrid fitness for binding NBS DNA” value is not above 0.2. With GWLS, the “one-hybrid fitness for binding NBS DNA” value is not above 0.2.

Take QKSH: the “one-hybrid fitness for binding NBS DNA” value amounted to 0.241. The same measure for YTAV: not above 0.2; for HGTI: not above 0.2; for VPLE: not above 0.2. The same measure for AYGD: not above 0.2; for RKKE: not above 0.2; for KHKY: not above 0.2. For QKRI the value was 0.301.

Consider QKRS, for which the “one-hybrid fitness for binding NBS DNA” value was found to be 0.677. For QKDD, the “one-hybrid fitness for binding NBS DNA” value is not above 0.2. As to QKGH, the “one-hybrid fitness for binding NBS DNA” value worked out at 0.228.

For the variant QKNH, the “one-hybrid fitness for binding NBS DNA” value was determined as 0.286.

In the case of QKDH, the “one-hybrid fitness for binding NBS DNA” value came to 0.521. On to QKRP, for which the “one-hybrid fitness for binding NBS DNA” value came out at 0.261. The same measure for QKGS: 0.465.

Consider QKGD, for which the “one-hybrid fitness for binding NBS DNA” value is not above 0.2. As to MPKT, the “one-hybrid fitness for binding NBS DNA” value is not above 0.2.

RGWG: the “one-hybrid fitness for binding NBS DNA” value was not above 0.2. Regarding DTNG, the “one-hybrid fitness for binding NBS DNA” value is not above 0.2. The same measure for IIGR: not above 0.2; for VAWT: not above 0.2. Consider RYQS, for which the “one-hybrid fitness for binding NBS DNA” value worked out at 0.386.

RYQD: the “one-hybrid fitness for binding NBS DNA” value is not above 0.2.

For the variant RYSS, the “one-hybrid fitness for binding NBS DNA” value came to 0.437. For RYSG the value was not above 0.2; for RYRD, not above 0.2; for RYRS, 0.572. Take RYSC: the “one-hybrid fitness for binding NBS DNA” value is not above 0.2.

Consider RYST, for which the “one-hybrid fitness for binding NBS DNA” value worked out at 0.452. The same measure for RYSN: not above 0.2. For RYRN the value was not above 0.2; for RYSH, not above 0.2. RYQH: the “one-hybrid fitness for binding NBS DNA” value was not above 0.2.

As for MMDT, the “one-hybrid fitness for binding NBS DNA” value is not above 0.2. The same measure for HANR: not above 0.2; for IMHC: not above 0.2.

As for VAPN, the “one-hybrid fitness for binding NBS DNA” value is not above 0.2. For the variant GWLG, the “one-hybrid fitness for binding NBS DNA” value was not above 0.2. The same measure for KQKS: not above 0.2; for FLVG: not above 0.2.

Consider LDND, for which the “one-hybrid fitness for binding NBS DNA” value is not above 0.2. The same measure for SIIL: not above 0.2. Consider AHHA, for which the “one-hybrid fitness for binding NBS DNA” value was not above 0.2.

Consider SHVW, for which the “one-hybrid fitness for binding NBS DNA” value was not above 0.2.

CFRT: the “one-hybrid fitness for binding NBS DNA” value was not above 0.2. Consider RYND, for which the “one-hybrid fitness for binding NBS DNA” value was not above 0.2. The same measure for RYHD: not above 0.2.

Turning to RYDS, the “one-hybrid fitness for binding NBS DNA” value was not above 0.2.

In the case of RYCH, the “one-hybrid fitness for binding NBS DNA” value is not above 0.2. The same measure for RYIS: not above 0.2; for RYNS: 0.497; for RYCS: 0.395. As to RYCP, the “one-hybrid fitness for binding NBS DNA” value is not above 0.2. The same measure for RYWS: not above 0.2; for RYHN: not above 0.2; for RYHS: 0.441. For RYYS, the “one-hybrid fitness for binding NBS DNA” value came out at 0.371. Regarding EYQC, the “one-hybrid fitness for binding NBS DNA” value is not above 0.2. The same measure for RKSA: 0.284.

On to PEMV, for which the “one-hybrid fitness for binding NBS DNA” value is not above 0.2. For LCRH the value was not above 0.2. As for YRHS, the “one-hybrid fitness for binding NBS DNA” value was not above 0.2. Consider RYGN, for which the “one-hybrid fitness for binding NBS DNA” value is not above 0.2. The same measure for RYQF: not above 0.2; for RYQT: 0.381; for RYHQ: not above 0.2. With RYGD, the “one-hybrid fitness for binding NBS DNA” value was not above 0.2.

Regarding RYHT, the “one-hybrid fitness for binding NBS DNA” value is 0.45. For RYGF the value was not above 0.2. Turning to RYGC, the “one-hybrid fitness for binding NBS DNA” value was not above 0.2. Turning to RYQY, the “one-hybrid fitness for binding NBS DNA” value was not above 0.2. For RYHG the value was not above 0.2; for RYGS, 0.426; for RYGT, 0.373. For TIRS the value was not above 0.2; for SHCW, not above 0.2. For PSRV the value was not above 0.2; for QMAC, not above 0.2. Take DGSR: the “one-hybrid fitness for binding NBS DNA” value is not above 0.2.

With HLCR, the “one-hybrid fitness for binding NBS DNA” value was not above 0.2. Take TSRL: the “one-hybrid fitness for binding NBS DNA” value was not above 0.2. As to VDPI, the “one-hybrid fitness for binding NBS DNA” value is not above 0.2. For the variant VKWG, the “one-hybrid fitness for binding NBS DNA” value is not above 0.2.

As to NFAR, the “one-hybrid fitness for binding NBS DNA” value was not above 0.2. For the variant TAGV, the “one-hybrid fitness for binding NBS DNA” value was not above 0.2. For RRAR the value was 0.757.

As for RRFR, the “one-hybrid fitness for binding NBS DNA” value came to 0.728. For RRAM the value was 0.306. The same measure for RRAG: 0.357; for NERC: not above 0.2. VQTI: the “one-hybrid fitness for binding NBS DNA” value was not above 0.2. The same measure for RMTM: not above 0.2; for VKPG: not above 0.2. The same measure for MIPC: not above 0.2; for QCAR: 0.643; for QSAD: not above 0.2. The same measure for QIAR: 0.397; for QEAR: not above 0.2. As for QPAR, the “one-hybrid fitness for binding NBS DNA” value is not above 0.2. As for QSAR, the “one-hybrid fitness for binding NBS DNA” value came to 0.526. For QIFR the value was 0.301; for QIAH, not above 0.2; for QSAH, not above 0.2.

On to PIRY, for which the “one-hybrid fitness for binding NBS DNA” value was not above 0.2. The same measure for TWMC: not above 0.2; for IDTL: not above 0.2; for TIIR: not above 0.2. Consider NVDM, for which the “one-hybrid fitness for binding NBS DNA” value is not above 0.2. For SALS the value was not above 0.2; for QLKP, not above 0.2; for QLKN, 0.365. For QLKS, the “one-hybrid fitness for binding NBS DNA” value was determined as 0.573. In the case of QLKD, the “one-hybrid fitness for binding NBS DNA” value was not above 0.2. Consider QLVS, for which the “one-hybrid fitness for binding NBS DNA” value was not above 0.2. As for QLKH, the “one-hybrid fitness for binding NBS DNA” value came out at 0.487. In the case of QPKN, the “one-hybrid fitness for binding NBS DNA” value was not above 0.2. Take QLKQ: the “one-hybrid fitness for binding NBS DNA” value was found to be 0.331. The same measure for QCKN: 0.445; for QLVN: not above 0.2. Regarding QLVH, the “one-hybrid fitness for binding NBS DNA” value is not above 0.2. For the variant QSKN, the “one-hybrid fitness for binding NBS DNA” value was 0.359. HLWL: the “one-hybrid fitness for binding NBS DNA” value was not above 0.2.

Regarding WMPR, the “one-hybrid fitness for binding NBS DNA” value was not above 0.2.

For the variant DMKY, the “one-hybrid fitness for binding NBS DNA” value was not above 0.2. The same measure for PLDP: not above 0.2; for TIRA: not above 0.2. The same measure for EGSN: not above 0.2. For LRCP the value was not above 0.2; for GCSF, not above 0.2. Take HDFR: the “one-hybrid fitness for binding NBS DNA” value was not above 0.2. The same measure for DATM: not above 0.2; for TSVL: not above 0.2; for CRHF: not above 0.2. The same measure for RHLT: 0.33; for RDQT: not above 0.2; for RAQC: not above 0.2.

RHPT: the “one-hybrid fitness for binding NBS DNA” value is not above 0.2.

As to RFQT, the “one-hybrid fitness for binding NBS DNA” value turned out to be 0.242.

As for RSQT, the “one-hybrid fitness for binding NBS DNA” value came out at 0.418.

As for RAQP, the “one-hybrid fitness for binding NBS DNA” value is not above 0.2. As for RAQT, the “one-hybrid fitness for binding NBS DNA” value was 0.395. For the variant RHIT, the “one-hybrid fitness for binding NBS DNA” value is 0.243. For RHRT the value was 0.583; for RHYT, 0.287. With RHQT, the “one-hybrid fitness for binding NBS DNA” value was found to be 0.39.
